PMC11006913

Key:
Experiment in all cases: PBM; 200 nM protein, PBS
Conditions in all cases: dsDNA, one strand shown
HESX1 [1] = molecular target: HESX1 (Homo sapiens, UniProt Q9UBX0 95-180, R165K)
HESX1 [2] = molecular target: HESX1 (Homo sapiens, UniProt Q9UBX0 95-180)
HESX1 [3] = molecular target: HESX1 (Homo sapiens, UniProt Q9UBX0 95-180, R109Q)
HESX1 [4] = molecular target: HESX1 (Homo sapiens, UniProt Q9UBX0 95-180, P111T)
HESX1 [5] = molecular target: HESX1 (Homo sapiens, UniProt Q9UBX0 95-180, F115L)
MSX2 [6] = molecular target: MSX2 (Homo sapiens, UniProt P35548 130-214, R199I)
MSX2 [7] = molecular target: MSX2 (Homo sapiens, UniProt P35548 130-214, F161Y)
ALX4 [8] = molecular target: ALX4 (Homo sapiens, UniProt Q9H161 200-286)
PRRX1 [9] = molecular target: PRRX1 (Homo sapiens, UniProt P54821 80-166, F113S)
ALX4 [10] = molecular target: ALX4 (Homo sapiens, UniProt Q9H161 200-286, Q225E)
ALX1 [11] = molecular target: ALX1 (Homo sapiens, UniProt Q15699 118-204, L144V)
ALX1 [12] = molecular target: ALX1 (Homo sapiens, UniProt Q15699 118-204, L144R)
PROP1 [13] = molecular target: PROP1 (Homo sapiens, UniProt O75360 56-141)
PROP1 [14] = molecular target: PROP1 (Homo sapiens, UniProt O75360 56-141, R99H)
ALX3 = ALX3 (Homo sapiens, UniProt O95076 139-225, L168Q)
PROP1 [15] = molecular target: PROP1 (Homo sapiens, UniProt O75360 56-141, F88S)
PRRX1 [16] = molecular target: PRRX1 (Homo sapiens, UniProt P54821 80-166)
PRRX1 (Homo sapiens, UniProt P54821 80-166), sequence (P54821 80-166): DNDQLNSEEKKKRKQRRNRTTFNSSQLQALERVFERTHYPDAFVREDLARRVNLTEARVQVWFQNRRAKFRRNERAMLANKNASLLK

HESX1 (Homo sapiens, UniProt Q9UBX0 95-180, R165K), sequence (Q9UBX0 95-180 R165K): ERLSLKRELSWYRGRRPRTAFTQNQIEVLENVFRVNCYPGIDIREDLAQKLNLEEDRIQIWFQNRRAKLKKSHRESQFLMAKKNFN
MSX2 (Homo sapiens, UniProt P35548 130-214, F161Y), sequence (P35548 130-214 F161Y): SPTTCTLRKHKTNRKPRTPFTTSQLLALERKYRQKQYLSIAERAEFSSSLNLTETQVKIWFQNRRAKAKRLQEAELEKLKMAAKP
HESX1 (Homo sapiens, UniProt Q9UBX0 95-180, P111T), sequence (Q9UBX0 95-180 P111T): as the sequence (Q9UBX0 95-180 R165K) above, with P17T, K71R counted along it
HESX1 (Homo sapiens, UniProt Q9UBX0 95-180), sequence (Q9UBX0 95-180): as the sequence (Q9UBX0 95-180 R165K) above, with K71R counted along it
HESX1 (Homo sapiens, UniProt Q9UBX0 95-180, R109Q), sequence (Q9UBX0 95-180 R109Q): as the sequence (Q9UBX0 95-180 R165K) above, with R15Q, K71R counted along it
MSX2 (Homo sapiens, UniProt P35548 130-214, R199I), sequence (P35548 130-214 R199I): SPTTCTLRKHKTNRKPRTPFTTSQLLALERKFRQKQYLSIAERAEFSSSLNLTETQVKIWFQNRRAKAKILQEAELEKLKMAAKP
HESX1 (Homo sapiens, UniProt Q9UBX0 95-180, F115L), sequence (Q9UBX0 95-180 F115L): as the sequence (Q9UBX0 95-180 R165K) above, with F21L, K71R counted along it
ALX4 (Homo sapiens, UniProt Q9H161 200-286), sequence (Q9H161 200-286): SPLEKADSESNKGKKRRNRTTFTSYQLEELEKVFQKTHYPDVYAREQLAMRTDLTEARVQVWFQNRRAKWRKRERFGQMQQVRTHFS
PROP1 (Homo sapiens, UniProt O75360 56-141, R99H), sequence (O75360 56-141 R99H): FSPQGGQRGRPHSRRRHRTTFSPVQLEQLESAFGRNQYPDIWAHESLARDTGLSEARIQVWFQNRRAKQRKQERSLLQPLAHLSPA
ALX1 (Homo sapiens, UniProt Q15699 118-204, L144R), sequence (Q15699 118-204 L144R): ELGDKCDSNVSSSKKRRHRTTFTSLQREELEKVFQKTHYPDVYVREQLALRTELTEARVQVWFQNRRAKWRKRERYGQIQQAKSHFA
PROP1 (Homo sapiens, UniProt O75360 56-141), sequence (O75360 56-141): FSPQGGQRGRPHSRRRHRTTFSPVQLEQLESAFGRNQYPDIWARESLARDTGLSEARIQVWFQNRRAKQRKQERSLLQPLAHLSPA
PROP1 (Homo sapiens, UniProt O75360 56-141, F88S), sequence (O75360 56-141 F88S): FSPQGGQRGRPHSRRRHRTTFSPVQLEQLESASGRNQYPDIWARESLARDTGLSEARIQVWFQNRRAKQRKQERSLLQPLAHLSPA
ALX1 (Homo sapiens, UniProt Q15699 118-204, L144V), sequence (Q15699 118-204 L144V): as the sequence (Q15699 118-204 L144R) above, with R27V counted along it
ALX4 (Homo sapiens, UniProt Q9H161 200-286, Q225E), sequence (Q9H161 200-286 Q225E): as the sequence (Q9H161 200-286) above, with Q26E counted along it
PRRX1 (Homo sapiens, UniProt P54821 80-166, F113S), sequence (P54821 80-166 F113S): as the sequence (P54821 80-166) above, with F34S counted along it
ALX3, sequence (O95076 139-225 L168Q): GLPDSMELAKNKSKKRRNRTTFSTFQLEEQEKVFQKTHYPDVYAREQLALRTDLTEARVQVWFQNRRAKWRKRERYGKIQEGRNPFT

## CGACGCGA
HESX1 [1]
  binding signal: 6.36 upbm affinity estimate (log intensity, higher = more binding, comparable within an allelic series)
HESX1 [2]
  binding signal: 6.45 upbm affinity estimate (log intensity, higher = more binding, comparable within an allelic series)
HESX1 [3]
  binding signal: 6.44 upbm affinity estimate (log intensity, higher = more binding, comparable within an allelic series)
HESX1 [4]
  binding signal: 6.38 upbm affinity estimate (log intensity, higher = more binding, comparable within an allelic series)
HESX1 [5]
  binding signal: 6.54 upbm affinity estimate (log intensity, higher = more binding, comparable within an allelic series)

## GCCGGTCC
HESX1 [1]
  binding signal: 6.49 upbm affinity estimate (log intensity, higher = more binding, comparable within an allelic series)
HESX1 [2]
  binding signal: 6.35 upbm affinity estimate (log intensity, higher = more binding, comparable within an allelic series)
HESX1 [3]
  binding signal: 6.44 upbm affinity estimate (log intensity, higher = more binding, comparable within an allelic series)
HESX1 [4]
  binding signal: 6.43 upbm affinity estimate (log intensity, higher = more binding, comparable within an allelic series)
HESX1 [5]
  binding signal: 6.58 upbm affinity estimate (log intensity, higher = more binding, comparable within an allelic series)

## CGCAATTA
HESX1 [1]
  binding signal: 11.6 upbm affinity estimate (log intensity, higher = more binding, comparable within an allelic series)
HESX1 [2]
  binding signal: 11.8 upbm affinity estimate (log intensity, higher = more binding, comparable within an allelic series)
MSX2 [6]
  binding signal: 12.6 upbm affinity estimate (log intensity, higher = more binding, comparable within an allelic series)
HESX1 [3]
  binding signal: 8.21 upbm affinity estimate (log intensity, higher = more binding, comparable within an allelic series)
HESX1 [4]
  binding signal: 10.1 upbm affinity estimate (log intensity, higher = more binding, comparable within an allelic series)
MSX2 [7]
  binding signal: 13.4 upbm affinity estimate (log intensity, higher = more binding, comparable within an allelic series)
HESX1 [5]
  binding signal: 7.22 upbm affinity estimate (log intensity, higher = more binding, comparable within an allelic series)

## GCCAGACC
HESX1 [1]
  binding signal: 6.33 upbm affinity estimate (log intensity, higher = more binding, comparable within an allelic series)
HESX1 [2]
  binding signal: 6.38 upbm affinity estimate (log intensity, higher = more binding, comparable within an allelic series)
HESX1 [3]
  binding signal: 6.33 upbm affinity estimate (log intensity, higher = more binding, comparable within an allelic series)
HESX1 [4]
  binding signal: 6.36 upbm affinity estimate (log intensity, higher = more binding, comparable within an allelic series)
HESX1 [5]
  binding signal: 6.43 upbm affinity estimate (log intensity, higher = more binding, comparable within an allelic series)

## CCAGGACC
HESX1 [1]
  binding signal: 6.54 upbm affinity estimate (log intensity, higher = more binding, comparable within an allelic series)
HESX1 [2]
  binding signal: 6.39 upbm affinity estimate (log intensity, higher = more binding, comparable within an allelic series)
HESX1 [3]
  binding signal: 6.57 upbm affinity estimate (log intensity, higher = more binding, comparable within an allelic series)
HESX1 [4]
  binding signal: 6.52 upbm affinity estimate (log intensity, higher = more binding, comparable within an allelic series)
HESX1 [5]
  binding signal: 6.51 upbm affinity estimate (log intensity, higher = more binding, comparable within an allelic series)

## GCAATTAC
HESX1 [1]
  binding signal: 11.4 upbm affinity estimate (log intensity, higher = more binding, comparable within an allelic series)
HESX1 [2]
  binding signal: 11.5 upbm affinity estimate (log intensity, higher = more binding, comparable within an allelic series)
MSX2 [6]
  binding signal: 12.5 upbm affinity estimate (log intensity, higher = more binding, comparable within an allelic series)
HESX1 [3]
  binding signal: 8.2 upbm affinity estimate (log intensity, higher = more binding, comparable within an allelic series)
HESX1 [4]
  binding signal: 9.93 upbm affinity estimate (log intensity, higher = more binding, comparable within an allelic series)
MSX2 [7]
  binding signal: 13.4 upbm affinity estimate (log intensity, higher = more binding, comparable within an allelic series)
HESX1 [5]
  binding signal: 7.19 upbm affinity estimate (log intensity, higher = more binding, comparable within an allelic series)

## ATAATTGC
HESX1 [1]
  binding signal: 12.2 upbm affinity estimate (log intensity, higher = more binding, comparable within an allelic series)
ALX4 [8]
  binding signal: 13.6 upbm affinity estimate (log intensity, higher = more binding, comparable within an allelic series)
PRRX1 [9]
  binding signal: 11.1 upbm affinity estimate (log intensity, higher = more binding, comparable within an allelic series)
ALX4 [10]
  binding signal: 12.7 upbm affinity estimate (log intensity, higher = more binding, comparable within an allelic series)
HESX1 [2]
  binding signal: 12.4 upbm affinity estimate (log intensity, higher = more binding, comparable within an allelic series)
MSX2 [6]
  binding signal: 12.9 upbm affinity estimate (log intensity, higher = more binding, comparable within an allelic series)
ALX1 [11]
  binding signal: 11.4 upbm affinity estimate (log intensity, higher = more binding, comparable within an allelic series)
ALX1 [12]
  binding signal: 11.1 upbm affinity estimate (log intensity, higher = more binding, comparable within an allelic series)
PROP1 [13]
  binding signal: 11.1 upbm affinity estimate (log intensity, higher = more binding, comparable within an allelic series)
HESX1 [3]
  binding signal: 8.36 upbm affinity estimate (log intensity, higher = more binding, comparable within an allelic series)
PROP1 [14]
  binding signal: 10.9 upbm affinity estimate (log intensity, higher = more binding, comparable within an allelic series)
ALX3
  binding signal: 10.3 upbm affinity estimate (log intensity, higher = more binding, comparable within an allelic series)
HESX1 [4]
  binding signal: 10.6 upbm affinity estimate (log intensity, higher = more binding, comparable within an allelic series)
PROP1 [15]
  binding signal: 7.6 upbm affinity estimate (log intensity, higher = more binding, comparable within an allelic series)
MSX2 [7]
  binding signal: 13.6 upbm affinity estimate (log intensity, higher = more binding, comparable within an allelic series)
HESX1 [5]
  binding signal: 7.74 upbm affinity estimate (log intensity, higher = more binding, comparable within an allelic series)
PRRX1 [16]
  binding signal: 13.2 upbm affinity estimate (log intensity, higher = more binding, comparable within an allelic series)

## AATAATTG
HESX1 [1]
  binding signal: 12.3 upbm affinity estimate (log intensity, higher = more binding, comparable within an allelic series)
ALX4 [8]
  binding signal: 13.5 upbm affinity estimate (log intensity, higher = more binding, comparable within an allelic series)
PRRX1 [9]
  binding signal: 11.2 upbm affinity estimate (log intensity, higher = more binding, comparable within an allelic series)
ALX4 [10]
  binding signal: 12.8 upbm affinity estimate (log intensity, higher = more binding, comparable within an allelic series)
HESX1 [2]
  binding signal: 12.4 upbm affinity estimate (log intensity, higher = more binding, comparable within an allelic series)
MSX2 [6]
  binding signal: 12.6 upbm affinity estimate (log intensity, higher = more binding, comparable within an allelic series)
ALX1 [11]
  binding signal: 11.5 upbm affinity estimate (log intensity, higher = more binding, comparable within an allelic series)
ALX1 [12]
  binding signal: 11.3 upbm affinity estimate (log intensity, higher = more binding, comparable within an allelic series)
PROP1 [13]
  binding signal: 11 upbm affinity estimate (log intensity, higher = more binding, comparable within an allelic series)
HESX1 [3]
  binding signal: 8.84 upbm affinity estimate (log intensity, higher = more binding, comparable within an allelic series)
PROP1 [14]
  binding signal: 11.1 upbm affinity estimate (log intensity, higher = more binding, comparable within an allelic series)
ALX3
  binding signal: 10.3 upbm affinity estimate (log intensity, higher = more binding, comparable within an allelic series)
HESX1 [4]
  binding signal: 10.8 upbm affinity estimate (log intensity, higher = more binding, comparable within an allelic series)
PROP1 [15]
  binding signal: 7.6 upbm affinity estimate (log intensity, higher = more binding, comparable within an allelic series)
MSX2 [7]
  binding signal: 13.4 upbm affinity estimate (log intensity, higher = more binding, comparable within an allelic series)
HESX1 [5]
  binding signal: 8.12 upbm affinity estimate (log intensity, higher = more binding, comparable within an allelic series)
PRRX1 [16]
  binding signal: 13.2 upbm affinity estimate (log intensity, higher = more binding, comparable within an allelic series)
